Test results taken from PubChem BioAssay (Tox21).
Results filed as inconclusive are left out. Activity calls are given as the source filed them. Unless noted, calls come from the whole dose curve; as a rule, active = well fitted curve in the direction sought with a large enough effect in the repeat runs; inconclusive = weak or mixed curves; inactive = no such curve, though single readings can be large; an effect the other way counts as inactive or inconclusive.

What was measured:
[1] = qHTS assay to identify small molecule antagonists of the retinoid acid receptor (RAR) signaling pathway - cell viability counter screen (AID 1159551); note: nearly all actives have a fitted effect of over 35% in size
Outline: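 Following overnight attachment, C3RL4 reporter cells received DMSO-dissolved compounds and then retinol (1 uM final). Six hours later at 37 C, ATP content was measured by CellTiter-Glo luminescence.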

[2] = qHTS assay to identify small molecule antagonists of the retinoic acid receptor (RAR) signaling pathway (AID 1159552; note: nearly all actives have a fitted effect of over 50% in size)
Outline: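 Using a RARE-driven luciferase construct in C3RL4 cells, retinol at 1 uM final provided the agonist stimulus while compounds were co-applied. After 6 hours at 37 C, luminescence was recorded to flag inhibitors of retinol signaling.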

[3] = qHTS assay to identify small molecule agonists of the retinoic acid receptor (RAR) signaling pathway (AID 1159553)
Outline: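 Cell line C3RL4, RARE luciferase reporter. Treatment: compounds in DMSO, 6 hr, 37 C, 5% CO2, after overnight plating. Detection: luminescence, 30 min RT after reagent.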

[4] = qHTS assay to identify small molecule antagonists of the estrogen related receptor (ERR) signaling pathway from Tox21 library - cell viability counter screen (AID 1224834); note: nearly all actives have a fitted effect of over 30% in size
Outline: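 Viability readout (CellTiter-Fluor fluorescence, 30 min at 37 C) multiplexed with the ERR assay; cells treated 17.5 h at 37 C with compounds delivered in DMSO.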

[5] = biological target: Luciferin 4-monooxygenase (Photinus pyralis) (UniProt P08659); assay: qHTS assay to identify small molecule inhibitors of firefly luciferase (AID 1224835); note: nearly all actives have a fitted effect of over 25% in size
Luciferin 4-monooxygenase (Photinus pyralis), sequence (P08659 whole entry, looked up): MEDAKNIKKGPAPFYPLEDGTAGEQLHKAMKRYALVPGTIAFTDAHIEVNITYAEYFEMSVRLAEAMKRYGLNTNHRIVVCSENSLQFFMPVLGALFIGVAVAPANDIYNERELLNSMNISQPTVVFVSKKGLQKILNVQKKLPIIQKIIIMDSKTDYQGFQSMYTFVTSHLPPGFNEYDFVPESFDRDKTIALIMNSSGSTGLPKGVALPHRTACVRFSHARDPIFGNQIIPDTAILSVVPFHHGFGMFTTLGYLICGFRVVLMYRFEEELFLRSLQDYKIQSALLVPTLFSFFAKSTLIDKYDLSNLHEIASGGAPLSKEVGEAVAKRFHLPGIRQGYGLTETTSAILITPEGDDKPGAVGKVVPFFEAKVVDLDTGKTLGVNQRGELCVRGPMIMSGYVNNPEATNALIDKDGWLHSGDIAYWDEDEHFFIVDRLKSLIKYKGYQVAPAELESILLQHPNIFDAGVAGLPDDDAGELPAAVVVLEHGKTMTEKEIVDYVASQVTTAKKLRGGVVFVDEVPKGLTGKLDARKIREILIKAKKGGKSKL
Outline: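 Biochemical qHTS: compounds run as interplate titrations against purified firefly enzyme, with D-luciferin and ATP each at its KM concentration. Light output recorded by CCD imaging.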

[6] = qHTS assay to identify small molecule antagonists of the constitutive androstane receptor (CAR) signaling pathway - cell viability counter screen (AID 1224837); note: nearly all actives have a fitted effect of over 45% in size
Outline: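 Fluorescence from CellTiter-Fluor served as the viability signal. Human hepatoma HepG2 cells stably bearing hCAR and CYP2B6-2.2kb received compound plus CITCO (50 nM final) for 23 hr.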

[7] = biological target: Nuclear receptor subfamily 1 group I member 3 (Homo sapiens) (UniProt Q14994); assay: qHTS assay to identify small molecule antagonists of the constitutive androstane receptor (CAR) signaling pathway (AID 1224838);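 note: HepG2 cells stably expressing hCAR with CYP2B6 luciferase reporter stimulated by CITCO; nearly all actives have a fitted effect of over 40% in size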
Nuclear receptor subfamily 1 group I member 3 (Homo sapiens), sequence (Q14994 whole entry, looked up): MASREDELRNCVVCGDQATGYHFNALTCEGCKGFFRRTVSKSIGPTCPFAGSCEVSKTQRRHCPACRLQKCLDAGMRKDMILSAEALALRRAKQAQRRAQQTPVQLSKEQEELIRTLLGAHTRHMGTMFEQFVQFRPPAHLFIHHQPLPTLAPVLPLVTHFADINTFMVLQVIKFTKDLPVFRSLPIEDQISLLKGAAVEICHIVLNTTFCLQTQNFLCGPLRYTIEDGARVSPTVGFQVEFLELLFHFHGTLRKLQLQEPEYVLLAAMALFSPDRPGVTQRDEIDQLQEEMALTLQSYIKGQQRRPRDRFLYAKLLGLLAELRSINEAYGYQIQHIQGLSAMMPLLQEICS
Outline: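 Quantitative HTS in double-stable HepG2-CYP2B6-hCAR cells. After 4 h plating, cells get compound (15 concentrations) and CITCO at 50 nM final, incubate 24 h at 37 C, then ONE-Glo luminescence is read.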

[8] = biological target: Nuclear receptor subfamily 1 group I member 3 (Homo sapiens) (UniProt Q14994); assay: qHTS assay to identify small molecule agonists of the constitutive androstane receptor (CAR) signaling pathway (AID 1224839);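 note: HepG2 cells stably carrying human CAR and a CYP2B6 luciferase reporter; nearly all actives have a fitted effect of over 15% in size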
Outline: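 Using human hepatoma HepG2 cells engineered with hCAR and a CYP2B6-2.2kb reporter, 15-concentration compound series were incubated 24 h alongside PK11195 at 0.75 uM final, with luminescence quantified afterwards.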

[9] = qHTS assay to identify small molecule antagonists of the estrogen related receptor signaling pathway with the pleiotropic PPARgamma coactivator (PGC) from Tox21 10K library - cell viability counter screen (AID 1224840; active = well fitted cell-killing curve with a large enough effect in the repeat runs, not every such curve was filed as active; note: nearly all actives have a fitted effect of over 40% in size)
Outline: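 Compounds in DMSO, alongside positive and negative controls, were pinned onto PGC/ERR cells (2,000 per well). Exposure lasted 17.5 hours at 37 C, followed by a 30-minute CellTiter-Fluor incubation and fluorescence reading.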

[10] = biological target: Thyrotropin receptor (Homo sapiens) (UniProt P16473); assay: qHTS assay to identify small molecule agonists of the thyroid stimulating hormone receptor (TSHR) signaling pathway (AID 1224843; calls by dose curve; note: nearly all actives have a fitted effect of over 45% in size)
Thyrotropin receptor (Homo sapiens), sequence (P16473 whole entry, looked up): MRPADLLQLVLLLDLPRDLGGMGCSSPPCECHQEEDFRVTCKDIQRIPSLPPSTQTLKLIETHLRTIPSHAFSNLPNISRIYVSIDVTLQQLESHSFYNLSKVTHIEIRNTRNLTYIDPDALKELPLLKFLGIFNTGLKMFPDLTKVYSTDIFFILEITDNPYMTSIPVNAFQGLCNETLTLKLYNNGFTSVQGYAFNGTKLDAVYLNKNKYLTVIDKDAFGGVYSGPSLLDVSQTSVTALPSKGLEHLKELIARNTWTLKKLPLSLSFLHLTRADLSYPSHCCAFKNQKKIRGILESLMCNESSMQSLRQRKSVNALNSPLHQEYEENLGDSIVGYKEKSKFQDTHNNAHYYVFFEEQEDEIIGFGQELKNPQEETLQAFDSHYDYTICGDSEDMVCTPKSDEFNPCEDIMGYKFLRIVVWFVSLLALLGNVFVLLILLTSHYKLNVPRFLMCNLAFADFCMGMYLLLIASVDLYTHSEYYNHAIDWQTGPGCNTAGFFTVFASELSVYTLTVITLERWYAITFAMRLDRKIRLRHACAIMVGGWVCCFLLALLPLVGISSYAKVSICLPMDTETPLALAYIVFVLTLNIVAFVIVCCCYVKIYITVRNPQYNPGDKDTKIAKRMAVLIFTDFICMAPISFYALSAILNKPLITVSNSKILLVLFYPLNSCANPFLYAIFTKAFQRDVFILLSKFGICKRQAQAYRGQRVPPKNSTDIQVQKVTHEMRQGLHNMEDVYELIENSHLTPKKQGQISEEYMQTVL
Outline: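 Steps: seed 800 TSHR-HEK293 cells per well; add test compound and hold 30 min at ambient temperature; dispense cAMP-d2 then anti-cAMP cryptate; incubate 1 h at ambient; measure fluorescence intensity.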

[11] = qHTS assay to identify small molecule agonists of H2AX (AID 1224845; active = well fitted activation curve with a large enough effect in the signal ratio in the repeat runs, not every such curve was filed as active; the % refers to the signal ratio)
Outline: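 Wild-type CHO-K1 cells, plated overnight, exposed 3hr at 37C to 15 concentrations (0.76% DMSO final). Lysed, then HTRF anti-pH2AX (S139) cryptate and anti-H2AX-d2 antibodies, 24 hr room temperature; 665/620 nm emission read.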

[12] = qHTS assay to identify small molecule agonists of the hypoxia (HIF-1) signaling pathway (AID 1224846; active = well fitted activation curve with a large enough effect in the signal ratio in the repeat runs, not every such curve was filed as active; the % refers to the signal ratio)
Outline: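 Measured by blue/green FRET after loading CCF4-AM: beta-lactamase expressed from a hypoxia response element in ME-180 cells. Test agents were delivered in DMSO and left 17 hrs; cells had been plated 5 hrs earlier in low-serum (0.5% dialyzed FBS) medium.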

[13] = qHTS assay to identify small molecule agonists of H2AX - cell viability counter screen (AID 1224847; calls by dose curve; note: top concentration of the series differs between compounds; nearly all actives have a fitted effect of over 30% in size)
Outline: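 After overnight plating of 1000 CHO-K1 cells per well, a 15-concentration compound series was applied for 3 hr at 37C. Luminescence from CellTiter-Glo, read following 30 min at room temperature, reflected cell viability.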

[14] = qHTS RealTime-Glo MT Cell Viability Assay in HepG2 cells - 24 hour (AID 1224867); note: nearly all actives have a fitted effect of over 50% in size
Outline: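 Tox21 10K library screened in qHTS format on HepG2 cells carrying RealTime-Glo reagents. Compounds were added after a 5 h preincubation, and the luminescent signal from continuous culture was measured repeatedly during 40 h treatment.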

[15] = qHTS assay to identify small molecule agonists of the estrogen related receptor signaling pathway with the pleiotropic PPARgamma coactivator (PGC) from Tox21 10K library (AID 1224842); note: nearly all actives have a fitted effect of over 15% in size
Outline: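 PGC/ERR reporter cell line, 2,000 cells per well, incubated 6 h at 37 C before 23 nL compound in DMSO was added. After 18 h at 37 C, One-Glo luminescence read following 30 min at room temperature.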

[16] = qHTS assay to identify small molecule agonists of the hypoxia (HIF-1) signaling pathway - cell viability counter screen (AID 1224844; calls by dose curve; note: nearly all actives have a fitted effect of over 50% in size)
Outline: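 Luminescent ATP content (CellTiter-Glo, 30 min, room temperature) served as the viability measure in HRE-bla ME-180 cells exposed to compounds for 17 hrs in low-serum medium (0.5% dialyzed FBS).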

[17] = qHTS assay to identify small molecule antagonists of the estrogen related receptor (ERR) signaling pathway from Tox21 library (AID 1224848); note: nearly all actives have a fitted effect of over 50% in size
Outline: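 Luminescent reporter read-out (ONE-Glo) from NTP's ERR cell line after 18 h treatment at 37 C with DMSO-dissolved Tox21 compounds; cells pre-plated 6 h beforehand at 2,000 per well.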

[18] = qHTS assay to identify small molecule agonists of the estrogen related receptor (ERR) signaling pathway from Tox21 library (AID 1224849; calls by dose curve; note: nearly all actives have a fitted effect of over 15% in size); details: ERR reporter cell line, ONE-Glo luciferase, 18 h; at 92.4 µM (top of the series) unless noted
Outline: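 We plated ERR reporter cells, waited 6 h, added compounds in DMSO by pin tool and incubated them 18 h at 37 C. ONE-Glo was then added and luminescence read after 30 min.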

[19] = qHTS assay to identify small molecule agonists of the constitutive androstane receptor (CAR) signaling pathway - cell viability counter screen (AID 1224836); note: nearly all actives have a fitted effect of over 45% in size
Outline: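 Multiplexed viability check: HepG2-CYP2B6-hCAR cells, 15-point compound dosing, 0.75 uM PK11195 final, 23 h at 37 C, CellTiter-Fluor fluorescence.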

[20] = qHTS assay to identify small molecule antagonists of the estrogen related receptor signaling pathway with the pleiotropic PPARgamma coactivator (PGC) from Tox21 10K library (AID 1224841; call rule not given here)
Outline: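 Compound exposure ran 18 hours at 37 C in PGC/ERR cells (2,000/well) that had first rested 6 hours in a 37 C/5% CO2 incubator. Luciferase activity was then detected with One-Glo after a 30-minute room-temperature step.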
% is set by controls: 0 for no effect and ±100 for the full control effect.

Cc1ccc(NC(N)=O)cc1
inactive: outcome [1] | outcome [2] | Potency [3] | outcome [4] | Potency [5] | outcome [6] | outcome [7] | Potency [8] | outcome [9] | Potency [10] | outcome [11] | outcome [12] | outcome [13] | outcome [14]

CN(C)CCc1c[nH]c2ccc(C[C@H]3COC(=O)N3)cc12
inactive: outcome [1] | outcome [2] | Potency [3] | outcome [4] | Potency [5] | outcome [6] | outcome [9] | Potency [10] | outcome [11] | outcome [12] | outcome [13] | outcome [14]

CN(C)CCC[C@@]1(c2ccc(F)cc2)OCc2cc(C#N)ccc21
inactive: outcome [1] | outcome [2] | Potency [3] | outcome [4] | Potency [5] | outcome [7] | Potency [8] | outcome [9] | Potency [15] | Potency [10] | outcome [16] | outcome [11] | outcome [13] | outcome [17] | activity change, positive = activation [18] -3.55% [at 42.5 µM] | outcome [14]

Cc1ccc(OC(=O)CC(C)C)cc1
inactive: outcome [1] | outcome [2] | Potency [3] | outcome [4] | outcome [19] | outcome [6] | outcome [7] | Potency [8] | outcome [9] | Potency [20] | Potency [15] | Potency [10] | outcome [16] | outcome [11] | outcome [12] | outcome [13] | outcome [17] | activity change, positive = activation [18] -0.118% | outcome [14]

CC(C)C[P+](C)(CC(C)C)CC(C)C
inactive: outcome [1] | outcome [2] | Potency [3] | outcome [4] | Potency [5] | outcome [6] | outcome [7] | outcome [9] | Potency [15] | Potency [10] | outcome [16] | outcome [11] | outcome [12] | outcome [13] | outcome [17] | activity change, positive = activation [18] -12.2% | outcome [14]

CN(C)CCCN(C)C
inactive: activity change, negative = cytotoxicity [1] -1.41% [at 8.39 µM] | activity, negative = inhibition [2] 0.227% [at 8.39 µM] | activation [3] 0.0534% [at 8.36 µM] | viability change, negative = cytotoxic [4] 0.808% [at 8.39 µM] | activity change, negative = inhibition [5] 2.53% [at 10.5 µM] | activity change, negative = cytotoxicity [6] 1.66% [at 8.39 µM] | activation [8] -0.471% [at 8.39 µM] | viability change, negative = cytotoxic [9] 4.04% [at 8.39 µM] | activation [10] -10.3% [at 8.39 µM] | activity change, negative = cytotoxicity [16] 11.5% [at 6.97 µM] | activation (H2AX phosphorylation) [11] 0.536% [at 14 µM] | activation [12] -0.634% [at 7.01 µM] | activity change, negative = cytotoxicity [13] 0.19% [at 14 µM] | activity change, negative = cytotoxicity [14] 0.293% [at 6.97 µM]

CC(=O)c1ccc(O)c(C(N)=O)c1
inactive: outcome [1] | outcome [2] | Potency [3] | outcome [4] | Potency [5] | outcome [9] | Potency [10] | outcome [16] | outcome [11] | outcome [13] | outcome [14]

C=CCCCCCCCCOC(C)=O
inactive: outcome [1] | outcome [2] | Potency [3] | outcome [4] | Potency [5] | outcome [9] | Potency [20] | Potency [15] | outcome [16] | outcome [11] | outcome [12] | outcome [13] | outcome [17] | activity change, positive = activation [18] 7.36% | outcome [14]
